PubChem BioAssay AID1117319 (Southern Research Institute, 2015)
Values joined by “and” are separate entries in the source; they are usually repeats but may differ in a detail not shown here. Identical values can stand only once. Hit rate of the full screen: of about 260,000 compounds, about 1,500 (0.58%) were called active. Not shown: some 5% with an inconclusive outcome.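 How the source made its calls: active means inhibition above a set limit at one or more doses, reproduced on every date tested; inconclusive means results disagree between test dates, or hit never tested in dose response; inactive means the rest.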 These entries were drawn from the full list. Results with a measured potency or affinity are listed apart.

Target: Virion infectivity factor (Human immunodeficiency virus type 1 group M subtype B (isolate BH10)) + Virion infectivity factor (Human immunodeficiency virus type 1 group M subtype B (isolate BRU/LAI)) + Virion infectivity factor (Human immunodeficiency virus type 1 group M subtype B (isolate PCV12)) + Virion infectivity factor (Human immunodeficiency virus type 1 group M subtype B (isolate HXB2)) + DNA dC->dU-editing enzyme APOBEC-3G (Homo sapiens) (UniProt P69720+P69721+P69722+P69723+Q9HC16)
Test: inhibitors of Vif binding to APOBEC3G peptide, primary screen, biochemical, TR-FRET, GST-Vif 1-94, biotin-A3G peptide, dose response retest (AID 1117319);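 further: Vif residues 1-94 fused to GST binding biotinylated APOBEC3G peptide 110-148; 0% = full assay without inhibitor and 100% = GST in place of GST-Vif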
Details: hits give high values

inhibition, inactive:
CCCCOc1ccc(C(=O)NN2C(=O)NC3(CCCCC3)C2=O)cc1OC 2.72%
CC[C@@H](C(=O)n1nc(C)cc1C)[C@H](NS(=O)(=O)c1ccc(C)cc1)c1ccccc1 -0.92%
CCNC(=O)CSc1nnc(-c2cccc(S(=O)(=O)N3CCOCC3)c2)o1 4.88%
O=C(c1cc(COc2ccc(F)cc2Cl)on1)N1CCCC(c2ccccc2)C1 (stereo not drawn) 2.73%
Cn1c(=O)[nH]c(=O)c2c1nc(N1CCOCC1)n2CCSc1nc2ccccc2[nH]1 2.63%
CC1(C)Cc2nc3sc4c(SCC(=O)NCc5ccccc5)ncnc4c3cc2CO1 -70.1% and -107%
CC1(C)Cc2nc3sc4c(=O)n(CC(=O)NCc5ccco5)cnc4c3cc2CO1 2.08%
CC1(C)NC(=O)N(CNc2cc(Cl)ccc2Cl)C1=O 20.3%
CCCn1c(SCC(=O)NC)nnc1C(C)C 6.34%
N#Cc1cccc(NC(=O)Cc2ccsc2)c1 5.18%
N#CC1CN(C(c2ccccc2)c2ccccc2)C1 -4.6%
CCOc1ccc(NC(c2ccccc2)P(=O)(OC)OC)cc1 (stereo not drawn) 5.04%
CCOc1ccc(N(CC(=O)OC)S(=O)(=O)c2c(C)noc2C)cc1 -1.15%
CCOc1ccc(N(CC(=O)NC(C)CC)S(=O)(=O)c2c(C)noc2C)cc1 (stereo not drawn) -0.89%
COC(=O)C1CCN(C(=O)Nc2ccccc2)CC1 0.21%
COc1cccc(-c2cc(C(F)(F)F)n3nc(N)nc3n2)c1 32.2%
COc1cccc(-c2cc3nc4c(c(N5CCC6(CC5)OCCO6)n3n2)CCCC4)c1 -6.69%
COc1ccc(N2CCN(CCNC(=O)Nc3ccc(C)c(Cl)c3)CC2)cc1 0.91%
CCCN(CC(=O)Nc1cccc(S(N)(=O)=O)c1)CC(=O)Nc1ccc(F)c(F)c1F 9.36%
CN(Cc1cnc2nc(N)nc(N)c2n1)c1ccc(C(=O)NC(CCC(=O)O)C(=O)O)c2ccccc12 (stereo not drawn) 4.59%
CN(Cc1cnc2nc(N)nc(N)c2n1)c1ccc(C(=O)NC(CCC(=O)O)C(=O)O)cc1C(F)(F)F (stereo not drawn) 4.16%
OCCNC(=S)Nc1ccc(Cl)c(Cl)c1 1.22%
COc1ccc(OC)c(C2CC(=O)N3CN(c4ccc(C)c(Cl)c4)CSC3=C2C#N)c1 (stereo not drawn) 6.54%
COc1ccc(C2CC(=O)N3CN(c4ccc(C)c(Cl)c4)CSC3=C2C#N)cc1OC (stereo not drawn) 13%
C=CC1=CCN(S(=O)C(C)(C)C)[C@@H]1CCO (stereo partly drawn) -5.14%
O=C(NNS(=O)(=O)c1ccccc1)c1ccc(O)cc1 12.2%
C=CCN(C(=O)c1ccccn1)C(C(=O)NCc1ccccc1)c1ccccc1F (stereo not drawn) 6.79%
Cc1nc2sc(C(c3cccs3)N3CCC(C(N)=O)CC3)c(O)n2n1 (stereo not drawn) 4.3%
CCOC(=O)C1CCN(C(c2ccc(OC)c(OC)c2)c2sc3nc(C)nn3c2O)CC1 (stereo not drawn) -0.48%
COc1ccccc1/C=C/C=N/NC(=O)c1ccco1 -2.59%
COC(=O)c1cc(CSc2nc3ccccc3[nH]2)oc1C -2.28%
CCCN(CCC)C(=O)c1ccc2c(c1)OCO2 14.8%
CCN(C(=O)CCS(=O)(=O)c1ccc(Br)cc1)c1ccc2c(c1)OCO2 27.3%
COc1ccc(S(=O)(=O)NCC(=O)NCc2cc(=O)n(C)c(=O)n2C)cc1 -1.92%
O=c1[nH]c2ccccc2n2c(C(F)(F)F)nnc12 -5.29%
O=c1[nH]c2ccccc2n2c(-c3ccncc3)nnc12 4.55%
Cc1sc(N(C(=O)CCc2ccccc2)c2ccc(C(=O)O)cc2)nc1-c1ccccc1 -5.7%
COc1ccc(C(=O)NCCS(=O)(=O)NC2CCCC2)cc1 -8.13%
CCOC(=O)c1c(C)[nH]c(C(=O)Cn2c(=O)oc3ccccc32)c1C -6.81%
CC(=O)Cn1c(=O)oc2ccccc21 0.93%
Cc1ccccc1CS(=O)(=O)Cc1ccc(C(=O)NCCCN2CC(C)CC(C)C2)o1 (stereo not drawn) 28%
COc1ccc(S(=O)(=O)NCCSCc2ccco2)cc1 24%
Cc1ccc(S(=O)(=O)NCCSCc2ccco2)cc1 -0.39%
O=C1NC[C@@H](Cc2cccc3ccccc23)N(CC2CCCCC2)C1=O 5.43%
COc1ccc(/C=C2\C(=O)NCC(=O)N2Cc2ccccc2)cc1 -2.05%
CC1=CC(=O)C=C(C)C1=NOS(=O)(=O)c1ccccc1 9.66%
CC1=C/C(=N\OS(=O)(=O)c2ccccc2)C(C)=CC1=O 19.9%
Cc1cccc(NS(=O)(=O)c2nnc(NC(=O)CC(C)C)s2)c1 -2.78%
C=CCn1c(C)cc(-c2csc(NCC)n2)c1C 32.5%
CCCn1c(C)cc(-c2csc(N)n2)c1C 11.8%
COc1ccc(-n2ccc(=O)c3c2CCCC3=O)cc1 9%
COc1ccc(N2C3=C(CC4=C2CC(C)(C)CC4=O)C(=O)CC(C)(C)C3)cc1 24.6% and 5.22%
Nc1cc(=O)[nH]c(SCc2ccc(Cl)cc2Cl)n1 -1%
CCN(CC(=O)Nc1ccccc1C(F)(F)F)C(=O)Cn1c(=O)cnc2ccccc21 -3.46%
Cc1nc2sc3c(c2c(=O)o1)CCC3 11.5%
O=c1[nH]c2sc3c(c2c2nncn12)CCCC3 24.3%
Cc1cccnc1NC(=O)c1ccc(S(=O)(=O)N2CCCCCC2)cc1 -2.42%
Cc1ccc(CN2CCC[C@]3(N[C@H](c4ccc(C(F)(F)F)cc4)[C@@H]4C(=O)N(Cc5ccccc5)C(=O)[C@@H]43)C2=O)cc1 5.48%
CCn1c2ccccc2c2nc3cc(S(=O)(=O)N4CCOCC4)ccc3nc21 2.64%
Nc1nc2cc(S(=O)(=O)N3CCOCC3)ccc2o1 -2.39%
O=C(OCn1nnc2ccccc2c1=O)c1cccnc1Cl 0.6%
COc1nc(NCCC2=CCCCC2)nc(OC)n1 -1.44%
CCOC(=O)N1CCN(C(=O)c2cc(C)no2)CC1 -3.25%
CC(=O)N/C(=C\c1ccccc1)C(=O)OCC(=O)N(CC(C)C)c1c(N)n(Cc2ccccc2)c(=O)[nH]c1=O 4.02%
CC(C)CC(=O)Nc1ncc([N+](=O)[O-])s1 8.92%
COc1ccc(C(=O)OCC(=O)Nc2ncc([N+](=O)[O-])s2)cc1OC 5.33%
Cc1csc(NC(=O)CSc2nncn2C)n1 7.24%
O=C(COC(=O)c1cccc([N+](=O)[O-])c1)Nc1ncc(Br)s1 1.23%
C=CCn1c(SCC(=O)NCc2ccc3c(c2)OCO3)nc2scc(-c3ccccc3)c2c1=O -40.6%
Cc1ccsc1C(=O)Nc1nc2ccccc2[nH]1 -12.8%
COc1ccc(NC(=O)C2(c3ccc(NC(=O)c4ccc(OC)c(OC)c4)cc3)CCCC2)cc1 0.05%
O=C(Nc1ccc(Br)cn1)C1CCCN1S(=O)(=O)c1ccccc1 (stereo not drawn) 4.08%
CC1=CCC2C(=O)N(c3nc4ccccc4n3C)C(=O)C2C1 (stereo not drawn) 24.7%
Cc1cccc(N2C(=O)CC(N(O)c3ccccc3)C2=O)c1 (stereo not drawn) 3.45%
O=C(/C=C/c1cccs1)N1CCN(c2ccccc2)CC1 -0.91%
O=C(/C=C/c1cccs1)N1CCN(c2ccc(F)cc2)CC1 3.81%
COC(=O)CC1C(=O)NCCN1C(=S)NC(=O)c1ccccc1[N+](=O)[O-] (stereo not drawn) 13.4%
COc1ccc2c(c1)c(=O)oc1cc(OCC(=O)NC3CC3)ccc12 -2.02%
COc1ccc2c(c1)c(=O)oc1cc(OCC(=O)N3CCCC(C)C3)ccc12 (stereo not drawn) -1.48%
CCCOC(=O)c1ccc(NC(=O)c2ccccc2[N+](=O)[O-])cc1 -4.31%
CCN(CC)S(=O)(=O)c1ccc(C(=O)OC2CCCCC2CN(C)C)cc1 (stereo not drawn) -1.05%
COc1ccc(CCNS(=O)(=O)CCNC(=O)c2ccccc2)cc1 -6.03%
CC(/C=C/c1ccc(C)o1)=C\C(=O)O 2.74%
CC(/C=C/c1ccc(Cl)o1)=C\C(=O)O 27.4%
O=C1C2C3CCC(C3)C2C(=O)N1CNc1ccccc1 (stereo not drawn) -1.35%
Cc1ccc2[nH]c(=O)c(CN(C(=O)c3cccc([N+](=O)[O-])c3)C(C)(C)C)cc2c1 -6%
CN(Cc1ccccc1)S(=O)(=O)c1ccc(Cl)c(C(=O)NCCCN2CCOCC2)c1 -5.26%
CC(C)CN1C=C2C(=O)C(C)(OC(=O)C3CCCC3)C(=O)C=C2C=C1c1ccsc1 (stereo not drawn) 28.7%
CC1(OC(=O)CCc2ccccc2)C(=O)C=C2C=C(c3ccc(C#N)cc3)N(CC3CC3)C=C2C1=O (stereo not drawn) -1.42%
CC1(OC(=O)CCc2ccccc2)C(=O)C=C2C=C(c3ccc(C#N)cc3)N(C(CO)CO)C=C2C1=O (stereo not drawn) 0.31%
CC1(OC(=O)C2CCCC2)C(=O)C=C2C=C(c3ccsc3)N(C(CO)CO)C=C2C1=O (stereo not drawn) 15.2%
COc1ccc(-c2ccc(SCC(=O)N3CCOCC3)nn2)cc1OC 2.85%
COc1ccccc1OCCCC(=O)Nc1nnc(C2CCCO2)s1 (stereo not drawn) -0.39%
